G9a block = qHTS Assay for Inhibitors of Histone Lysine Methyltransferase G9a; Histone-lysine N-methyltransferase EHMT2 (Homo sapiens), Q96KQ7; G9a H3K9 monomethylation, AlphaScreen, 2 h; Potency, µM (top dose mostly 102 µM), usual class: inhibitors; hit rate 8.8% among 350,000; AID 504332, 2011; further: nearly all actives have a fitted effect of over 75% in size
Target sequence (Q96KQ7 913-1193 limits assumed): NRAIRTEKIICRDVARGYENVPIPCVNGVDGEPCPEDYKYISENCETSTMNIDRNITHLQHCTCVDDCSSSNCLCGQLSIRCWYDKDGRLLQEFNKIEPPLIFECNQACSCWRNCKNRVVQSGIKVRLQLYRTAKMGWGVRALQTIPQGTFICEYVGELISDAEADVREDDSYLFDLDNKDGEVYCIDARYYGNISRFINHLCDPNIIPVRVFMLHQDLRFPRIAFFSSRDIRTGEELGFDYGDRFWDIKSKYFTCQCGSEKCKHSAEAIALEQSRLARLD
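Using a bead-based AlphaScreen, monomethylated H3K9 product from 2 h room-temperature reactions (G9a 20 nM, peptide 500 nM, SAM 20 uM) was detected with 0.5 ug/mL rabbit anti-H3K9me1 antibody.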
Sfp inh = qHTS Assay for Inhibitors of Bacillus subtilis Sfp phosphopantetheinyl transferase (PPTase); Potency, µM, hits mostly inhibitors; AID 1490, 2009; hit rate 3.5% among 310,000; Biochemical Sfp PPTase activity, qHTS; 4'-phosphopantetheinyl transferase ffp (Bacillus subtilis), Q9F4F7;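 further: the enzyme is Sfp with the accession as filed and its product quenches rhodamine fluorescence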
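Step 1, compound plus 15 nM Sfp-PPTase, 15 min, room temperature. Step 2, add rhodamine-CoA (5 uM) and BHQ-2-YbbR (12.5 uM). Step 3, read 525/598 nm fluorescence at 0 and 30 min.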
JMJD2A Tudor = qHTS Assay for Inhibitors of JMJD2A-Tudor Domain; Lysine-specific demethylase 4A (Homo sapiens), O75164; AlphaScreen JMJD2A-Tudor / H3K4me3 peptide binding; Potency, µM (series often up to 114 µM), hits mostly inhibitors; hit rate 4.4% among 390,000; further: nearly all actives have a fitted effect of over 50% in size
BAZ2B block = qHTS Assay for Inhibitors of BAZ2B | Bromodomain adjacent to zinc finger domain protein 2B (Homo sapiens), Q9UIF8 | AlphaScreen BAZ2B-H3K14Ac peptide displacement | Potency, µM (titrated, usually from 114 µM), most hits filed as inhibitors | hit rate 4.4% among 360,000 | AID 504333, 2011; further: nearly all actives have a fitted effect of over 60% in size
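Multi-concentration screen (max 110 uM) measuring displacement of acetylated histone H3 peptide from BAZ2B by AlphaScreen, using 50 nM protein, 50 nM peptide and 10 ug/mL streptavidin donor plus Ni-chelate acceptor beads.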
HP1b binding inh = HTS for Inhibitors of HP1-beta Chromodomain Interactions with Methylated Histone Tails; Chromobox protein homolog 1 (Homo sapiens), P83916; AlphaScreen HP1-beta / biotin-H3K9me3 peptide binding; Potency, µM (doses to about 114 µM), usual class: inhibitors; hit rate 0.56% among 390,000; AID 540317, 2011; further: nearly all actives have a fitted effect of over 70% in size
Target sequence (P83916 whole entry, looked up): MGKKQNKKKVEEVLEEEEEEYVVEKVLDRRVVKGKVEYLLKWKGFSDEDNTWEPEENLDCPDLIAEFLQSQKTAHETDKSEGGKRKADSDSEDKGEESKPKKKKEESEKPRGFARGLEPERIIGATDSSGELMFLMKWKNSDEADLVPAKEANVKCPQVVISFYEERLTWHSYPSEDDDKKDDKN
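Compound inhibition of the preformed complex between 50 nM HP1-beta and 50 nM biotinylated H3K9me3 peptide was read by AlphaScreen. Buffer was PBS pH 7.4 with 0.01% Tween-20. Incubations ran 30 min at room temperature, with 10 ug/mL donor/acceptor beads.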
Hits are given with their value; ! = not confirmed by another sample; [ ] = another dose, or the depositor's remark. Most compounds without a hit are left out; they make up all but 12% or so of the library. The call rests on the fitted dose curve; in most records, active means well fitted curve in the direction sought with a large enough effect; inconclusive means small, poorly fitted or top-dose-only effect, or another doubt; inactive means no such curve, though single readings can be large; an effect the other way counts as inactive or inconclusive.

How did Cc1cc(=O)[nH]c(SCC(=O)Nc2ccc3c(c2)OCCO3)n1 do in these assays?
G9a block: inactive; Sfp inh: inactive; JMJD2A Tudor: inactive; BAZ2B block: inactive; HP1b binding inh: inactive

Results for CC(C)(C)c1csc(N/N=C/c2cccnc2)n1 ?
G9a block: inconclusive; Sfp inh: inactive; JMJD2A Tudor: inconclusive; BAZ2B block: 40µM; HP1b binding inh: inactive

What do the screens show for `CCCn1c(N)c(C(=O)CSc2nnc3n2CCCCC3)c(=O)n(C)c1=O`?
G9a block: inactive[12.7 µM]; JMJD2A Tudor: inactive; BAZ2B block: inactive; HP1b binding inh: inactive

Results for Cc1ccc(NC(=S)c2ccncc2)c(C)c1 ?
G9a block: 79µM; Sfp inh: inactive; JMJD2A Tudor: inactive; BAZ2B block: inconclusive; HP1b binding inh: inactive

How did O=C(CSc1n[nH]c(-c2ccccc2)n1)Nc1ncccn1 do in these assays?
G9a block: inconclusive; Sfp inh: inactive; JMJD2A Tudor: inactive; BAZ2B block: inactive; HP1b binding inh: inactive

What do the screens show for `CCc1ccc(S(=O)(=O)c2cn(Cc3ccccc3F)c3cc(OC)c(OC)cc3c2=O)cc1`?
G9a block: inactive; JMJD2A Tudor: inactive; BAZ2B block: inactive; HP1b binding inh: inactive

How did COc1ccc(CC(=O)NCc2n[nH]c(=S)n2-c2cccc(C)c2)cc1 do in these assays?
G9a block: 11µM; Sfp inh: inactive; JMJD2A Tudor: 7.9µM; BAZ2B block: inactive; HP1b binding inh: inactive

Results for CCOC(=O)C1CCN(C/C=C/c2ccccc2)CC1 ?
G9a block: 44.7µM; Sfp inh: inactive; JMJD2A Tudor: 79.4µM; BAZ2B block: inconclusive; HP1b binding inh: inactive

How did CC(C)CC(C(=O)Oc1ccc2c3c(c(=O)oc2c1)CCC3)N1C(=O)c2ccccc2C1=O (stereo not drawn) do in these assays?
G9a block: inactive; Sfp inh: inactive; JMJD2A Tudor: inactive; BAZ2B block: inactive; HP1b binding inh: inactive

How did Cc1ccc(S(=O)(=O)N2CCCCC2C(=O)NCc2ccco2)cc1 (stereo not drawn) do in these assays?
G9a block: 28µM; Sfp inh: 56µM; JMJD2A Tudor: inactive; BAZ2B block: inactive; HP1b binding inh: inactive

How did COc1cccc(O)c1CN1CCC(C(=O)Nc2ccc(-c3cccc(C)c3)cc2)CC1 do in these assays?
G9a block: inactive; Sfp inh: 79µM; JMJD2A Tudor: inconclusive; BAZ2B block: inactive; HP1b binding inh: inactive

How did Cc1ccc(NC(=O)CNC(=O)c2cccs2)nc1 do in these assays?
G9a block: inactive; JMJD2A Tudor: inactive; BAZ2B block: inactive; HP1b binding inh: inactive

What do the screens show for `COc1ccc(NC(=O)C2CCCN2C(=O)Nc2cccc(F)c2)cc1` (stereo not drawn)?
G9a block: inactive; Sfp inh: inactive; JMJD2A Tudor: inactive; BAZ2B block: inactive; HP1b binding inh: inactive

How did O=C(NCc1ccncc1)c1ccccc1Nc1ccc(SC(F)F)cc1 do in these assays?
G9a block: 44.7µM; Sfp inh: inactive; JMJD2A Tudor: inactive; BAZ2B block: inactive; HP1b binding inh: inactive

What do the screens show for `COc1cccc(-n2nnc3c(=O)n(CC(=O)N4CCCCC4)cnc32)c1`?
G9a block: inactive; Sfp inh: inactive; JMJD2A Tudor: inactive; BAZ2B block: inactive; HP1b binding inh: inactive

What do the screens show for `COc1cccc(Nc2nc(-c3sc(NC(=O)c4ccco4)nc3C)cs2)c1`?
G9a block: 40µM; Sfp inh: inactive; JMJD2A Tudor: inconclusive; BAZ2B block: inconclusive; HP1b binding inh: inactive

Results for c1ccc(C(CN2CCOCC2)c2ccccc2)cc1 ?
G9a block: 25µM; Sfp inh: inactive; JMJD2A Tudor: 4µM; BAZ2B block: inconclusive; HP1b binding inh: inconclusive

What do the screens show for `COc1ccc(C(C)=O)cc1CSc1nnc(Nc2ccc(C)cc2C)s1`?
G9a block: 35µM; Sfp inh: inactive; JMJD2A Tudor: inconclusive; BAZ2B block: inactive; HP1b binding inh: inactive

What do the screens show for `COc1ccccc1NC(=O)C1=C(C)Nc2ncnn2C1c1ccccn1` (stereo not drawn)?
G9a block: inactive; JMJD2A Tudor: inactive; BAZ2B block: inactive; HP1b binding inh: inactive

How did CCC(=O)Nc1ccc(NC(=O)Cc2ccccc2)cn1 do in these assays?
G9a block: 56µM; Sfp inh: inactive; JMJD2A Tudor: inactive; BAZ2B block: inconclusive; HP1b binding inh: inactive

What do the screens show for `CC1CCC2(CC1)NC(=S)N(C(C)(C)C)N2` (stereo not drawn)?
G9a block: 7.1µM; Sfp inh: 35µM; JMJD2A Tudor: inconclusive; BAZ2B block: inactive; HP1b binding inh: inactive

Results for Oc1ccc2ccccc2c1-c1sc(Nc2ccccc2)n[n+]1-c1ccc(F)cc1 ?
G9a block: 40µM; Sfp inh: inactive; JMJD2A Tudor: inconclusive; BAZ2B block: inconclusive; HP1b binding inh: inactive

What do the screens show for `CSCC[C@H](NC(=O)c1cccs1)C(=O)N1CCC2(CC1)NCCc1[nH]cnc12`?
Sfp inh: inactive; JMJD2A Tudor: inactive; BAZ2B block: inactive; HP1b binding inh: inactive

How did COc1ccc(/C=C2\SC(=O)N(CCC(=O)N3CCN(C)CC3)C2=O)cc1 do in these assays?
G9a block: inactive; Sfp inh: inactive; JMJD2A Tudor: inactive; BAZ2B block: inactive; HP1b binding inh: inactive

What do the screens show for `CC(C)(C)c1ccc(C(=O)NCC(=O)O)cc1`?
G9a block: inactive; Sfp inh: inactive; JMJD2A Tudor: inactive; BAZ2B block: inactive; HP1b binding inh: inactive

What do the screens show for `COc1ccc(CCNCC(C)c2ccccc2)cc1` (stereo not drawn)?
G9a block: 45µM; Sfp inh: inactive; JMJD2A Tudor: 7.9µM; BAZ2B block: inconclusive; HP1b binding inh: inactive

What do the screens show for `CS(=O)(=O)c1ncc(Cl)c(C(=O)N2CCN(c3cccc(Cl)c3)CC2)n1`?
G9a block: 13µM; JMJD2A Tudor: inactive; BAZ2B block: inconclusive; HP1b binding inh: inactive

What do the screens show for `COc1ccccc1Nc1cc2ccccc2c(=O)[nH]1`?
JMJD2A Tudor: 79µM

What do the screens show for `O=C(O)c1ccccc1C(=O)NNc1cccc(Cl)n1`?
G9a block: 45µM; Sfp inh: inactive; JMJD2A Tudor: inactive; BAZ2B block: inactive; HP1b binding inh: inactive

What do the screens show for `CCCCN(C(=O)C1CC(=O)N(c2ccc(C)cc2)C1)c1c(N)n(CCC)c(=O)[nH]c1=O` (stereo not drawn)?
G9a block: 45µM; JMJD2A Tudor: inactive; BAZ2B block: inactive; HP1b binding inh: inactive

Results for O=C(COC(=O)c1cc(Cl)ccc1O)NCCNC(=O)COC(=O)c1cc(Cl)ccc1O ?
G9a block: 40µM; Sfp inh: inactive; JMJD2A Tudor: inactive; BAZ2B block: inactive; HP1b binding inh: inactive

Results for O=C(NNc1ccccc1[N+](=O)[O-])Nc1ccc(Cl)c(Cl)c1 ?
G9a block: 7.08µM; Sfp inh: inactive; JMJD2A Tudor: inactive; BAZ2B block: inconclusive; HP1b binding inh: inactive

What do the screens show for `CCCOc1ccc(OCCNC2CCCC2)cc1`?
G9a block: 10µM; Sfp inh: inactive; JMJD2A Tudor: 89.1µM; BAZ2B block: inconclusive; HP1b binding inh: inconclusive

Assay outcomes (PubChem)
